Unmarked numbers belong to inactive results. Results filed as inconclusive are left out. Activity calls are given as the source filed them. Unless noted, calls follow the shape of the dose curve; as a rule, active = well fitted curve in the direction sought with a large enough effect; inconclusive = small, poorly fitted or top-dose-only effect, or another doubt; inactive = no such curve, though single readings can be large; an effect the other way counts as inactive or inconclusive.
How the values were obtained:
[1] = target: Lysosomal acid glucosylceramidase (Homo sapiens) (UniProt P04062); test: Glucocerebrosidase-p2 (AID 348; in the data active = potency below about 10 µM; also: potency is read from the fitted curve at half-maximal effect); settings: purified GBA, blue fluorogenic substrate, 40 min
Procedure, shortened: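 Normal human glucocerebrosidase (0.2 nM) with blue fluorogenic substrate (80 uM final) in citrate/phosphate pH 5.9 with 10mM sodium taurocholate, 0.01% tween-20; 40 min RT, NaOH/glycine stop; fluorescence Ex 365/Em 440; AC50 from a titration from 0.6 nM upwards.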

[2] = AP1 Signaling Pathway (AID 357; active = well fitted curve in either direction with a large enough effect, not every such curve was filed as active;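 also: ME-180 reporter cells stimulated with EGF at its EC50 level; % is scaled to controls: 0 for no effect and ±100 for the full control effect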); settings: ME-180 AP-1-bla reporter, EGF-induced, beta-lactamase ratio, 5 h; at 7.69 µM (top of the series) unless noted
Procedure, shortened: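 Read-out was the 460nm/530nm emission ratio (excitation 405nm) after CCF4 loading for 2.5 hours at room temperature. Cells carried an AP-1-driven beta-lactamase reporter, were stimulated with EC50 EGF plus compound for 5 hours, and AC50 values came from titrations.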

[3] = target: Cytochrome P450 1A2 (Homo sapiens) (UniProt P05177); test: p450-cyp1a2 (AID 410; calls by dose curve; also: potency is read from the fitted curve at half-maximal effect); settings: recombinant CYP1A2, luciferin-ME demethylation, luminescence; series mostly up to 57 µM
Procedure, shortened: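 O-Demethylation of luciferin 6' methyl ether by human CYP1A2 is monitored as luciferase luminescence. Substrate sits at Km (100uM); enzyme is 20nM. Values are scaled to 57 uM furafylline as maximal inhibition.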

[4] = NFAT Signaling Pathway (AID 444; active = well fitted curve in either direction with a large enough effect, not every such curve was filed as active;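 also: carbachol stimulus at about its EC50 of 1 µM final; % is scaled to controls: 0 for no effect and ±100 for the full control effect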); settings: Jurkat NFAT-bla M1, carbachol, beta-lactamase ratio, 5 h; at 7.69 µM (top of the series) unless noted
Procedure, shortened: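 Read-out: CCF4 FRET ratio (460 nm/530 nm) after 1 h RT dye loading, used for %activity and AC50 from titration series. Cells: Jurkat NFAT-β-lactamase/M1 line, treated with compound plus 1 uM carbachol for 5 h, 37 °C.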

[5] = Stat Signaling Pathway (AID 446; active = well fitted curve in either direction with a large enough effect, not every such curve was filed as active;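 also: ME-180 cervical cancer cells given 40 pM IL-6 alongside compound; SIE-controlled beta-lactamase reporter measured as 460/530 nm FRET emission ratio; % is scaled to controls: 0 for no effect and ±100 for the full control effect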); settings: ME-180 (cervical carcinoma) SIE beta-lactamase reporter, IL-6 stimulated, 5 h; at 7.69 µM (top of the series) unless noted
Procedure, shortened: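 Overnight-plated ME-180 cells bearing a STAT Inducible Element beta-lactamase reporter; 5 h co-exposure to compound and 40 pM IL-6; values normalized to 300 pM IL-6 and 125 nM JAK inhibitor controls.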

[6] = target: Glucocorticoid receptor (Homo sapiens) (UniProt P04150); test: GR-GFP Redistribution (AID 450;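 active = compounds whose dose series gives a full or clear partial fitted curve of increased nuclear translocation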; also: potency is read from the fitted curve at half-maximal effect); settings: U2OS GR-GFP nuclear translocation, laser cytometry, 2 h
[7] = target: Glucocorticoid receptor (Homo sapiens) (UniProt P04150); test: GR-EFC Redistribution (AID 451; calls by dose curve; also: potency is read from the fitted curve at half-maximal effect); settings: CHO-K1 GR-EFC translocation, beta-gal luminescence, 2 h
Procedure, shortened: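 Translocation of GR-ED fusion to nuclear EA restores b-gal, read by luminescence after 1 h room-temperature detection. Engineered CHO-K1 biosensor cells, 1,000/well, exposed 2 h at 37 C to titrations up to 46 uM final.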

[8] = target: 3',5'-cyclic-AMP phosphodiesterase 4B (Homo sapiens) (UniProt Q07343); test: qHTS Assay for Inhibitors of PDE-IV (AID 607; active = well fitted activation curve with a large enough effect in the main read-out, with a control signal flat, not every such curve was filed as active; also: % of control where 0% means no effect); settings: HEK293 ACTOne CNG channel cells, membrane potential fluorescence; series mostly up to 22.9 µM
Procedure, shortened: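 Live HEK293 cells with a modified cyclic nucleotide-gated (CNG) channel report intracellular cAMP via membrane-potential dye fluorescence (ex 535/em 590 nm). Endogenous PDE-IV was targeted. Compounds were tested at up to 22.9 uM final; RO 20-1724 100 uM served as control.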

[9] = target: Cytochrome P450 3A4 (Homo sapiens) (UniProt P08684); test: qHTS Assay for Inhibitors and Substrates of Cytochrome P450 3A4 (AID 884); settings: recombinant CYP3A4, Luciferin-PPXE luminescence; series mostly up to 57.1 µM; also: potency is read from the fitted curve at half-maximal effect; nearly all actives have a fitted effect of over 50% in size
Procedure, shortened: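 Luminescent readout of luciferin produced by CYP3A4 (20 nM) dealkylation of Luciferin-PPXE, 25 uM (its KM). NADPH-driven reaction ran 60 min at RT after 10 min compound preincubation; data scaled to 57 uM ketoconazole as 100% inhibition.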

[10] = target: Cytochrome P450 3A4 (Homo sapiens) (UniProt P08684); test: qHTS Assay for Activators of Cytochrome P450 3A4 (AID 885); settings: recombinant CYP3A4, Luciferin-PPXE luminescence, 60 min; series mostly up to 57.1 µM; also: nearly all actives have a fitted effect of over 65% in size
Procedure, shortened: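 Using 20nM recombinant human CYP3A4 in potassium phosphate (200mM), substrate Luciferin-PPXE at 25uM, luminescent luciferin detection followed a 60-min RT NADPH reaction; data scaled to 57 uM ketoconazole.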

[11] = target: Dual specificity protein kinase CLK4 (Homo sapiens) (UniProt Q9HAZ1); test: qHTS Assay for Inhibitors of CDC-like Kinase 4 (Kinase-Glo Assay) (AID 1770); settings: recombinant Clk4, Kinase-Glo ATP depletion luminescence; series mostly up to 66.7 µM; also: nearly all actives have a fitted effect of over 65% in size; also: potency is read from the fitted curve at half-maximal effect
Procedure, shortened: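 Recombinant human Clk4 (25 nM) phosphorylated RS repeat peptide (100 uM) with 1 uM ATP in Tris pH 7.5/MgCl2/EGTA/DTT/Triton buffer for 4.5 h at room temperature. Residual ATP was quantified by Kinase-Glo luciferase luminescence.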

[12] = target: Dual specificity protein kinase CLK4 (Homo sapiens) (UniProt Q9HAZ1); test: qHTS Assay for Inhibitors of CDC-like Kinase 4 (ADP-Glo Assay) (AID 1771); settings: recombinant CLK4, ADP-Glo luminescence; series mostly up to 80 µM; also: nearly all actives have a fitted effect of over 70% in size; also: potency is read from the fitted curve at half-maximal effect
Procedure, shortened: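 Compounds are pin-transferred onto substrate mix (100 uM RS peptide, 1 uM ATP), then 25 nM Clk4 is added. After 1 hr at room temperature, ADP-Glo reagent runs 45 min, detection reagent 30 min, then luminescence is read.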

[13] = target: Dual specificity protein kinase CLK4 (Homo sapiens) (UniProt Q9HAZ1); test: qHTS Assay for Inhibitors of CDC-like Kinase 4 (ADP-FP Assay) (AID 1795); settings: Transcreener ADP fluorescence polarization; series mostly up to 50 µM; also: nearly all actives have a fitted effect of over 60% in size; also: potency is read from the fitted curve at half-maximal effect
Procedure, shortened: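 Recombinant human Clk4 (6.25 nM) phosphorylated RS repeat peptide (100 uM) with 1 uM ATP in Tris pH 7.5/MgCl2/EGTA/DTT/Triton buffer for one hour. ADP was quantified by Transcreener competitive fluorescence polarization against an ADP calibration curve.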

[14] = target: Ubiquitin carboxyl-terminal hydrolase 1 (Homo sapiens) (UniProt O94782); test: Inhibitors of USP1/UAF1: Pilot qHTS (AID 504865); settings: purified USP1/UAF1, Ub-rhodamine cleavage fluorescence; series mostly up to 54.9 µM;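 also: rhodamine fluorescence freed from ubiquitin-rhodamine substrate followed over time; top concentration of the series differs between compounds; % is scaled to controls: 0 for no effect and ±100 for the full control effect; nearly all actives have a fitted effect of over 35% in size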
Procedure, shortened: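 USP1/UAF1 complex (1nM) preincubated with compound 15 min at room temperature, then Ub-Rho substrate (150nM final) added. Fluorescence read kinetically at 480/540 nm, 6 reads every 60 seconds. Buffer: 50mM HEPES pH 7.8, 0.5mM EDTA, 0.1 mg/ml BSA, 1mM TCEP, 0.01% Tween-20.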

[15] = Primary qHTS for small molecule stabilizers of the endoplasmic reticulum resident proteome: Secreted ER Calcium Modulated Protein (SERCaMP) assay (AID 1508630); settings: SH-SY5Y GLuc-SERCaMP (Gaussia luciferase released on ER calcium loss) secretion, thapsigargin, luminescence; series mostly up to 38.4 µM; also: % is scaled to controls: 0 for no effect and ±100 for the full control effect
Procedure, shortened: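 The SH-SY5Y reporter protocol was run at 3 concentrations up to 38.3 uM (primary) or 11 concentrations (follow-up): 16 h compound, 100 nM thapsigargin for 4 h, then extracellular luciferase luminescence.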

[16] = target: Mitogen-activated protein kinase 10 (Mus musculus) (UniProt Q61831); test: JNK3 AlphaScreen Assay (AID 530; active = well fitted curve in either direction with a large enough effect, not every such curve was filed as active); settings: JNK3 lysate, c-Jun phosphorylation; series mostly up to 57.1 µM
Procedure, shortened: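 qHTS titrations with 15 min compound pre-incubation before adding ATP (10 uM final). Read-out: AlphaScreen of Ser73-phosphorylated biotin-GST-cJun using HepG2 lysate JNK3 activated by IL-1β and TNFα.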

Sequence of Lysosomal acid glucosylceramidase (Homo sapiens) (P04062 whole entry, looked up): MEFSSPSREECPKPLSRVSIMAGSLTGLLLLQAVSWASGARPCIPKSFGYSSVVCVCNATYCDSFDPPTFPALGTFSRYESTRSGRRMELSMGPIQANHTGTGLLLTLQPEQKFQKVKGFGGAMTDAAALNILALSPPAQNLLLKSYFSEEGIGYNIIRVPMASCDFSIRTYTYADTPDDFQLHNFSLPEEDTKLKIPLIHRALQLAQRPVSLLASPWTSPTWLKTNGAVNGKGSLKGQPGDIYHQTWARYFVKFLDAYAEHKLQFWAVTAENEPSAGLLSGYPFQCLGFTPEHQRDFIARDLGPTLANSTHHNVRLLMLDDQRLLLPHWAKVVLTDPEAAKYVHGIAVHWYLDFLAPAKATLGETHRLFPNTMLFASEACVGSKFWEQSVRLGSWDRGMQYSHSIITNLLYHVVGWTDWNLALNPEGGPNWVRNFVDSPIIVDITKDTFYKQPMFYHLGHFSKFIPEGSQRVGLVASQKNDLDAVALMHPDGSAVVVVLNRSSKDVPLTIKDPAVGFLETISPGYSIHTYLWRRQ
Sequence of Glucocorticoid receptor (Homo sapiens) (P04150 whole entry, looked up, the tested form may be a part): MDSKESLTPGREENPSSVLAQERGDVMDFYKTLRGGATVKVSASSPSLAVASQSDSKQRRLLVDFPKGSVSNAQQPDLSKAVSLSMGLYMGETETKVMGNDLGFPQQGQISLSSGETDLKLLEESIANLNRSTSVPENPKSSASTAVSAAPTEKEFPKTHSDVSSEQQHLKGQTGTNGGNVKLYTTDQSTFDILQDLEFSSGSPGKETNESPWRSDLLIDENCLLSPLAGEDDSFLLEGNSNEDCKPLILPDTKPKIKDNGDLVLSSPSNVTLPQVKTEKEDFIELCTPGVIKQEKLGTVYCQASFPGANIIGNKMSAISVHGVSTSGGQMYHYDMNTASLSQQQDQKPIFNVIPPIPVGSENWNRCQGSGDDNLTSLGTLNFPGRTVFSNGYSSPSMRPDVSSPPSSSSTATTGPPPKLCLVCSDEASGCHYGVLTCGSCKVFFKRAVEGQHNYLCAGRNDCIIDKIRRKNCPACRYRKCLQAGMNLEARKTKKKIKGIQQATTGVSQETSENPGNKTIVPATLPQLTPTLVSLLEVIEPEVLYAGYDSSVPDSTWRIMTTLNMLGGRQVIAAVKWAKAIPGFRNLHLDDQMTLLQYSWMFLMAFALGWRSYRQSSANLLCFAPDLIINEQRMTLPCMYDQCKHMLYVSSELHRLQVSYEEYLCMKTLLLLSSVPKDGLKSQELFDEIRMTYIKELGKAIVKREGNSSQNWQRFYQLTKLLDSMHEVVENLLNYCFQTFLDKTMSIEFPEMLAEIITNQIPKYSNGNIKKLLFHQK
Sequence of Dual specificity protein kinase CLK4 (Homo sapiens) (Q9HAZ1 whole entry, looked up): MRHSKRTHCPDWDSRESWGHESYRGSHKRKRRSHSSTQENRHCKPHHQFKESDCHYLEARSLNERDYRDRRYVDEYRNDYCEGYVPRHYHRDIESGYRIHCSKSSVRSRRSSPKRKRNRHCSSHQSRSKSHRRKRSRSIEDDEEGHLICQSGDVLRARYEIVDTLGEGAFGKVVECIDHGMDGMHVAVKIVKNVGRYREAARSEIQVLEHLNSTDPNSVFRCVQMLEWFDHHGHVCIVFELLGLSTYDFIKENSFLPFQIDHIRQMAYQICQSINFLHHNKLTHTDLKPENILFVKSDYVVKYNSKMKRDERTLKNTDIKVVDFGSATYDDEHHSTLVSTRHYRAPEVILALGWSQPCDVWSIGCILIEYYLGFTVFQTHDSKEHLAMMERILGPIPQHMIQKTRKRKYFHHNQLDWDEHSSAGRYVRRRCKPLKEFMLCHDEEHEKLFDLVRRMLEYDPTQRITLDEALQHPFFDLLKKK
Sequence of Cytochrome P450 1A2 (Homo sapiens) (P05177 whole entry, looked up): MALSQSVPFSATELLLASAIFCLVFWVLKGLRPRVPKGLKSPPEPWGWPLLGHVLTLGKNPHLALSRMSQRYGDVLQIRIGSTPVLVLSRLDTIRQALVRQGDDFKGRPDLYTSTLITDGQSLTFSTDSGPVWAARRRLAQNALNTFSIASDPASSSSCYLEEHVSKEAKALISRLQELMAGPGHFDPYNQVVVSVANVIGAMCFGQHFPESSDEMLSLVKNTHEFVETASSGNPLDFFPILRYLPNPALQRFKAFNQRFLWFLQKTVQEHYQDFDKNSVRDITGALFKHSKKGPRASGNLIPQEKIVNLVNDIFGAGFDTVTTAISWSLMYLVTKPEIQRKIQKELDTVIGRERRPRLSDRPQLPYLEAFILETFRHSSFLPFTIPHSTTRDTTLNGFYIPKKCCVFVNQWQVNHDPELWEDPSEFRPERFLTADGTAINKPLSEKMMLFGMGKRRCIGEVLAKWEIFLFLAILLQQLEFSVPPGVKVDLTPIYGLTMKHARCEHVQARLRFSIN
Sequence of Cytochrome P450 3A4 (Homo sapiens) (P08684 whole entry, looked up): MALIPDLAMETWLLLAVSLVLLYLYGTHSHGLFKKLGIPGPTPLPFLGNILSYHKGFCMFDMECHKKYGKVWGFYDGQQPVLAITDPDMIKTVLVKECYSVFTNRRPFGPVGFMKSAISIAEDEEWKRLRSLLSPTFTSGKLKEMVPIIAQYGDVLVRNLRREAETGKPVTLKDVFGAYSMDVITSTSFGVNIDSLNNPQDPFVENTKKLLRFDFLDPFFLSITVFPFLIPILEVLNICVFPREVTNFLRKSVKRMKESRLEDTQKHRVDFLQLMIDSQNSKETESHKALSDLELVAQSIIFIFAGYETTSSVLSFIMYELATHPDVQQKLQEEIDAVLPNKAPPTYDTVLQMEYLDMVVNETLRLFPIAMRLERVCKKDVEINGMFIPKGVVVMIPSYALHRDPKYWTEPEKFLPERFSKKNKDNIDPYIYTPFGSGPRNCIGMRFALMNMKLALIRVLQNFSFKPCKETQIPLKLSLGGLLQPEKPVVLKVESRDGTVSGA
Sequence of Ubiquitin carboxyl-terminal hydrolase 1 (Homo sapiens) (O94782 whole entry, looked up): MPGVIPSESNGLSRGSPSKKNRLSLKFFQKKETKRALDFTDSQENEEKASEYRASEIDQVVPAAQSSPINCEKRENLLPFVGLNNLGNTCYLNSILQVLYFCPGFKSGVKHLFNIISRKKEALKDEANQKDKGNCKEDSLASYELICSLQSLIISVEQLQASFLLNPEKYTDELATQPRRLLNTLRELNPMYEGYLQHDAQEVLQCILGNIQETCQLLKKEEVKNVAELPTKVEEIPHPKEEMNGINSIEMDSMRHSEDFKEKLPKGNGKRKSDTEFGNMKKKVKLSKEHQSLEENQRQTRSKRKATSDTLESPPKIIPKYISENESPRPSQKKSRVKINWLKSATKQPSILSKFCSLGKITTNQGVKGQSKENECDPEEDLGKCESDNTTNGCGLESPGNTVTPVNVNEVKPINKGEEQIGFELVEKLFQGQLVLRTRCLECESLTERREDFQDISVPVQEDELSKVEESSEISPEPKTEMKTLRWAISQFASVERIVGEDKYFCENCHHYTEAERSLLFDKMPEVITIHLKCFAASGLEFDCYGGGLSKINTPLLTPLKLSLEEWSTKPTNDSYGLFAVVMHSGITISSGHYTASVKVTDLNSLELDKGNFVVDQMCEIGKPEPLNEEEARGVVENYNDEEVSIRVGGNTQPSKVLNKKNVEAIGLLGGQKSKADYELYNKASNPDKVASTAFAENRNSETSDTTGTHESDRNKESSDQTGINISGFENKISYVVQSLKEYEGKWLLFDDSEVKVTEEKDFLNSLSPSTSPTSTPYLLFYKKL
Sequence of 3',5'-cyclic-AMP phosphodiesterase 4B (Homo sapiens) (Q07343 whole entry, looked up): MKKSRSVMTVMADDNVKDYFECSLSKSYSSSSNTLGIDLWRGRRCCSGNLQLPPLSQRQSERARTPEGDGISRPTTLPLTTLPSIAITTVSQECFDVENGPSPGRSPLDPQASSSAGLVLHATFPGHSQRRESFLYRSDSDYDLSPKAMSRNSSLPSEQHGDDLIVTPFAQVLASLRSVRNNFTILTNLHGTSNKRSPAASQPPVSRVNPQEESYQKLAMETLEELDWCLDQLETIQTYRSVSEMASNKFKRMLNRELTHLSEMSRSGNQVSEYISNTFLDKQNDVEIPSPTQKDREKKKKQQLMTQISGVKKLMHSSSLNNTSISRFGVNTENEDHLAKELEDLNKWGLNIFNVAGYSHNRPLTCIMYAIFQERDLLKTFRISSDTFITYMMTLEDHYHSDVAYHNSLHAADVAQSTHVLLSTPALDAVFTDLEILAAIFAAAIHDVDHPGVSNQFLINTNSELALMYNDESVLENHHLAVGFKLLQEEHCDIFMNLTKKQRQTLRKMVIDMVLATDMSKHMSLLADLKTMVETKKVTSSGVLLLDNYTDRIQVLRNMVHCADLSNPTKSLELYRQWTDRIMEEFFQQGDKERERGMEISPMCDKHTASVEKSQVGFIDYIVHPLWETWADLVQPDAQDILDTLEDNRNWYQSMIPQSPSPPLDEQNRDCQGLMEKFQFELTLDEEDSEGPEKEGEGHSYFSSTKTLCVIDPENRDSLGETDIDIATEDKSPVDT

Row | SMILES | Potency [1] | activity change, negative = inhibition [2] | Potency [3] | activity change, negative = inhibition [4] | activity, negative = inhibition [5] | Potency [6] | Potency [7] | Potency [8] | Potency [9] | Potency [10] | Potency [11] | Potency [12] | Potency [13] | Potency [14] | outcome [15] | Potency [16]
1 | Cc1cnc(CNc2ncnc3ccc(-c4ccc5c(c4)OCO5)cc23)cn1 | > 11.4 µM | -18.1% | 0.398 µM (active) | 14.2% | -16.2% | > 46 µM | > 46 µM | inactive | 2.51 µM (active) | inactive | 0.282 µM (active) | 0.398 µM (active) | 0.224 µM (active) | inactive | inactive | –
2 | O=c1c(CCc2ccccc2)nc2cnc(N3CCOCC3)nc2n1CCc1ccccc1 | > 11.4 µM | 0.172% | 25.1 µM (active) | 6.88% | -4.94% | > 9.22 µM | > 46 µM | – | – | – | inactive | inactive | inactive | inactive | inactive | inactive
3 | COCCn1c(=O)c(-c2cccs2)nc2cnc(OC)nc21 | > 11.4 µM | 6.04% | 2.51 µM (active) | 15.6% | 6.32% | > 9.22 µM | > 46 µM | – | – | inactive | inactive | inactive | inactive | inactive | inactive | inactive

Reference: PubChem BioAssay (NCATS)
